PTHR1 ag: activates the human parathyroid hormone receptor PTHR1; HEK293 GP2 PTHR1 cells, GloSensor cAMP luminescence, 1 h; actives 0.075% (n = 410,000); Q03431; Potency, µM (doses to about 115 µM), inactives show top-dose activation, hits mostly activators; also: potency is read from the fitted curve at half-maximal effect; nearly all actives have a fitted effect of over 55% in size
Target sequence (Q03431 whole entry, looked up): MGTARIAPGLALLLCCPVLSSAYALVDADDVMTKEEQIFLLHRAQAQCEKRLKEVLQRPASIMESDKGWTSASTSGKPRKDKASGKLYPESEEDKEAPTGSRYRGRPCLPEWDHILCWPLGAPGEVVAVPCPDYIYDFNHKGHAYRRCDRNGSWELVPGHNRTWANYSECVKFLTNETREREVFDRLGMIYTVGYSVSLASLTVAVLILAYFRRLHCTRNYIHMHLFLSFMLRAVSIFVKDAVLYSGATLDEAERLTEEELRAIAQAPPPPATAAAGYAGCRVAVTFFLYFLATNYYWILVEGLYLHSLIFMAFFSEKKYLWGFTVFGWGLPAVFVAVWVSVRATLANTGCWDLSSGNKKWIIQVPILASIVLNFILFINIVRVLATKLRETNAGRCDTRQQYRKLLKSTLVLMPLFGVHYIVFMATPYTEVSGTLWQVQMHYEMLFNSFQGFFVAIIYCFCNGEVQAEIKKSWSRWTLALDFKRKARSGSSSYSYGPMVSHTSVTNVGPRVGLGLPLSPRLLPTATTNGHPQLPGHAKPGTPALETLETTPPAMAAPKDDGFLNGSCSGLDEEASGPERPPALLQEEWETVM
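HEK-293-derived GP2 cells expressing PTHR1 and a GloSensor cAMP reporter, 3,000/well, plated overnight, given luciferin plus IBMX (each 0.5 mM as added) for 1 h at 37 °C, then compound for 1 h at 37 °C. Luminescence was read after 15 min at room temperature.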
B2AR arrestin: beta2AR (human) beta-arrestin recruitment activity; P07550; actives 0.02% (n = 330,000); beta-arrestin recruitment to beta2AR, cell-based reporter; Potency, µM (top dose mostly 46.1 µM), for the others: at the top dose activation, hits mostly activators;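 also: potency is read from the fitted curve at half-maximal effect; 0% = DMSO controls and full agonism = EC100 isoproterenol or metaproterenol; nearly all actives have a fitted effect of over 65% in size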
RGS4 inhibitor: inhibitors of human regulator of G protein signaling 4; Potency, µM (highest dose often 114 µM), inactives show at the top dose activity change, negative = inhibition, most hits filed as inhibitors; Transcreener GDP fluorescence polarization, RGS4-accelerated GTP hydrolysis; actives 0.039% (n = 390,000); P49798; AID 504845; also: potency is read from the fitted curve at half-maximal effect; % is scaled to controls: 0 for no effect and ±100 for the full control effect; nearly all actives have a fitted effect of over 75% in size
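MLSMR compounds (23 nl, pin-transferred) preincubated 10 min at room temperature with a 500nM (2x) first reagent, then RGS4 at 900nM (2x) plus Transcreener GDP mix added; fluorescence polarization (620/688 nm) read before and after 90 min at 30 °C.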
DRD3 antagonist: blocks the human D3 dopamine receptor | P35462 | D3R cells, DiscoveRx beta-arrestin luminescence, antagonist mode; stronger effect = lower value | max response, negative = inhibition, % | actives 2.5% (n = 360,000); in the data active = max response below about -50%; inconclusive = no clear call, values can overlap the other calls; also: % is scaled to controls: 0 for no effect and ±100 for the full control effect
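Cells plated overnight at 1500 cells/well, then exposed to library compounds with dopamine controls for 90 minutes at 37 degrees C. DiscoveRx reagent added for 30–60 minutes at room temperature; luminescence read, quantitative HTS format.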
BRCA1 expr act: activators of BRCA1 expression; MCF7-BRCA1-FFLuc reporter, luminescence, 48 h; response scale: scaled: vehicle 0%, 10 µM genistein 100%; Potency, µM (series often up to 46.1 µM), without a hit: top-dose activation, usual class: activators; actives 1.1% (n = 380,000); AID 624202; also: potency is read from the fitted curve at half-maximal effect; nearly all actives have a fitted effect of over 80% in size
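Compounds are tested at multiple concentrations on MCF7 BRCA1-luciferase reporter cells seeded at 2000 per well; after 48 h, a single luminescence end-point is taken and curves fitted to the normalized data.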
DRD3 agonist: D3 dopamine receptor (human) agonism | max activation, % | actives 0.58% (n = 410,000) | D3R DiscoveRx beta-arrestin cells, luminescence, 90 min | P35462 | AID 652048; in the data active = max activation above about 30%; also: 0% is about no effect
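Agonist mode: compounds and dopamine controls were applied to plated cells for 90 min at 37 degrees C after an overnight attachment at 1500 cells/well. Luminescent read-out followed 30 - 60 minutes at room temperature with DiscoveRx detection reagent.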
* = called active by the depositor; [ ] = another dose, or the depositor's remark. An excerpt weighted towards active compounds, which were near 3.7% of everything screened. Unless noted, calls follow the shape of the dose curve; as a rule, active = well fitted curve in the direction sought with a large enough effect; inconclusive = small, poorly fitted or top-dose-only effect, or another doubt; inactive = no such curve, though single readings can be large; an effect the other way counts as inactive or inconclusive.

For c1ccc(-c2ccccc2OCCOCCN2CCc3ccccc3C2)cc1 the results were PTHR1 ag -17%, B2AR arrestin 0%, RGS4 inhibitor -9%, DRD3 antagonist -93*, BRCA1 expr act -36% and DRD3 agonist -25.
Screening O=C(Cc1ccccc1[N+](=O)[O-])NCc1ccccc1Cl returned PTHR1 ag -6%[57.5 µM], B2AR arrestin -1%, RGS4 inhibitor -9%, DRD3 antagonist 16, BRCA1 expr act inconclusive and DRD3 agonist -14.
Screening COc1ccc(N2CCN(C(=O)c3cc(NS(=O)(=O)c4ccc(F)cc4)ccn3)CC2)cc1 returned PTHR1 ag -19%, RGS4 inhibitor -9%, BRCA1 expr act 6% and DRD3 agonist 8.
For Oc1ccc(N=Nc2cccc(Cl)c2)cc1C=Nc1ccc(N2CCOCC2)cc1 the results were PTHR1 ag -18%, B2AR arrestin 0%, RGS4 inhibitor -1%, DRD3 antagonist -76*, BRCA1 expr act -27% and DRD3 agonist 7.
`Cc1cc(C)c2oc(-c3cccc(NC(=O)c4ccc(F)cc4)c3)nc2c1` gave PTHR1 ag -29%, B2AR arrestin 0%, RGS4 inhibitor -8%, DRD3 antagonist 0, BRCA1 expr act -1% and DRD3 agonist -5.
For CCOc1ccc(/C=N/NC(=O)c2ccccc2Cl)cc1CN1CC2CC(C1)c1cccc(=O)n1C2 (stereo not given) the results were PTHR1 ag -27%, B2AR arrestin 0%, RGS4 inhibitor 8%, DRD3 antagonist -85*, BRCA1 expr act -10% and DRD3 agonist -94.
For COc1ccc(NC(=O)c2cc(-c3cc(C)cc(F)c3)n[nH]2)cc1OC the results were PTHR1 ag inactive, DRD3 antagonist -4, BRCA1 expr act -2% and DRD3 agonist -11.
`COc1ccc2c(c1)CO[C@]21O[C@H](CCO)C[C@H](O)[C@H]1O` gave PTHR1 ag -4%, DRD3 antagonist -69*, BRCA1 expr act 8% and DRD3 agonist -12.
COC(=O)c1c(-c2ccc(S(C)(=O)=O)cc2)sc2cc(OC)ccc12 was read as PTHR1 ag -27%, B2AR arrestin 0%, RGS4 inhibitor inconclusive, DRD3 antagonist 67, BRCA1 expr act 6.3µM* and DRD3 agonist 31*.
CCOc1ccc(C2C=C(c3ccccc3)Nc3nnnn32)cc1 (stereo not given) was read as PTHR1 ag -22%, B2AR arrestin -1%, RGS4 inhibitor 27%, DRD3 antagonist -4, BRCA1 expr act 7.1µM* and DRD3 agonist 1.
Screening CC1CCCN(CCC(=O)Nc2ccc(Br)cc2)C1 (stereo not given) returned PTHR1 ag inactive, B2AR arrestin 0%, RGS4 inhibitor 9%, DRD3 antagonist -86*, BRCA1 expr act 14% and DRD3 agonist -32.
Screening COc1ccc(C(O)c2nc(-c3ccoc3)cs2)cc1 (stereo not given) returned PTHR1 ag inactive, DRD3 antagonist 10, BRCA1 expr act -8% and DRD3 agonist 10.
For CC(=O)N1CCOc2cc(S(=O)(=O)NC(C)c3ccccc3)c(Cl)cc21 (stereo not given) the results were PTHR1 ag -14%, B2AR arrestin 0%, RGS4 inhibitor 18%, DRD3 antagonist -61*, BRCA1 expr act 43% and DRD3 agonist -15.
`O=C(CNC1=NCCS1)c1c[nH]c2ccccc12` gave BRCA1 expr act -24%.
`Cn1nc(C(=O)O)c(=O)n(C)c1=O` gave PTHR1 ag inactive, RGS4 inhibitor -24%, DRD3 antagonist 2, BRCA1 expr act -5% and DRD3 agonist 18.
Screening COc1ccc(-c2ccc(=O)n(CC(=O)Nc3ccc(C)cc3C)n2)cc1 returned PTHR1 ag inactive, RGS4 inhibitor 1% and DRD3 agonist 6.
O=C(NCCN1CCC(n2c(=O)[nH]c3ccccc32)CC1)c1cccnc1Cl was read as PTHR1 ag -34%, DRD3 antagonist -69*, BRCA1 expr act 5% and DRD3 agonist -18.
`COc1ccc2nc(N3CCC(C)CC3)c(C#N)cc2c1` gave PTHR1 ag -22%, B2AR arrestin 0%, RGS4 inhibitor 5%, DRD3 antagonist 5, BRCA1 expr act 11µM* and DRD3 agonist 1.
`CCOc1ccc(NC(=O)CSc2nccn2C)cc1` gave PTHR1 ag inactive, B2AR arrestin 0%, RGS4 inhibitor 24%, DRD3 antagonist 6, BRCA1 expr act inconclusive and DRD3 agonist 8.
CC(C)=CC(=O)Nc1ccc(OCc2ccccc2)cc1 was read as PTHR1 ag inactive, B2AR arrestin 3%, RGS4 inhibitor -12%, DRD3 antagonist 9, BRCA1 expr act 2.8µM* and DRD3 agonist 3.
O=C(CN1C(=O)C(=O)N(CCC2=CCCCC2)C1=O)c1c[nH]c2ccccc12 was read as PTHR1 ag -8%, B2AR arrestin 0%, RGS4 inhibitor 12%, DRD3 antagonist -52*, BRCA1 expr act -69% and DRD3 agonist 2.
For COc1ccc(S(=O)(=O)c2c(N)n(Cc3ccco3)c3nc4ccccc4nc23)cc1 the results were PTHR1 ag -4%[57.5 µM], B2AR arrestin -1%, RGS4 inhibitor inconclusive, DRD3 antagonist -71*, BRCA1 expr act -33% and DRD3 agonist -4.
For Cn1c(SCc2ccccc2)nnc1-c1cnccn1 the results were PTHR1 ag 19%[57.5 µM], B2AR arrestin 0%, RGS4 inhibitor -19%, DRD3 antagonist 26, BRCA1 expr act inconclusive and DRD3 agonist -23.
For CC(=O)N1CCCN(Cc2nc(C3(c4ccc(C)cc4)CCCC3)no2)CC1 the results were PTHR1 ag 0%, B2AR arrestin 0%, RGS4 inhibitor 6%, DRD3 antagonist 12, BRCA1 expr act -16% and DRD3 agonist 8.
For CCOC(=O)c1ccc(NC2(c3ccccc3)C(=O)c3ccccc3C2=O)cc1 the results were PTHR1 ag -19%, RGS4 inhibitor 11% and DRD3 agonist 9.
Cc1ccc(NC(=O)C(Cc2ccccc2)NS(=O)(=O)c2ccc3c(c2)oc(=O)n3C)c(Cl)c1 (stereo not given) was read as PTHR1 ag -19%, RGS4 inhibitor 1% and DRD3 agonist 2.
Screening Cc1ccsc1/C=N/NC(=O)c1nnn(-c2nonc2N)c1CSc1ccccc1 returned PTHR1 ag inactive, B2AR arrestin -1%, RGS4 inhibitor -16%[56.9 µM], DRD3 antagonist 11, BRCA1 expr act 0% and DRD3 agonist 3.

Source: PubChem (National Center for Advancing Translational Sciences (NCATS))
